{"source": "PubChem BioAssay AID1259374", "about": "(The Scripps Research Institute Molecular Screening Center, 2018)", "note": "“And” between values parts separate entries of the source, which are not always exact repeats. Equal values may be shown once. The whole screen tested about 650,000 compounds, of which about 5,900 (0.91%) were called active. This is one part of a sample in which actives are shown more often than they occur. Rule as the data show it: active = inhibition above about 50%; inactive = the rest.", "data": [{"target": "Microphthalmia-associated transcription factor (Homo sapiens) (UniProt O75030)", "sequence (O75030 whole entry, looked up)": "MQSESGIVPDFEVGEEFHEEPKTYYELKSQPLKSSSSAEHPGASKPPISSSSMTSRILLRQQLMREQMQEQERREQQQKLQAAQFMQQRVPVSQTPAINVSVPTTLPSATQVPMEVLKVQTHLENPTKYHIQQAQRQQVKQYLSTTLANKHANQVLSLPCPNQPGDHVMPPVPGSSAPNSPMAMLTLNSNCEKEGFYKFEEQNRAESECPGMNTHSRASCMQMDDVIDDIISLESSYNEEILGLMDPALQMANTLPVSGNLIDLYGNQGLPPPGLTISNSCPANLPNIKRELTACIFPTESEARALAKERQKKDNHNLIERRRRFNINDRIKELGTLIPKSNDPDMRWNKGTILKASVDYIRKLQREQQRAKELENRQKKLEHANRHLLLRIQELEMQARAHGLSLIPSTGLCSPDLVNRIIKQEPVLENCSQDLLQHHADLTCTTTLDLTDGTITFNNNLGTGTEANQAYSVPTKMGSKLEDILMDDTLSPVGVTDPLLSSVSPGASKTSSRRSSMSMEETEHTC", "assay": "MITF inhibitors, primary screen, biochemical, AlphaScreen, human (AID 1259374);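 also: 0% = vehicle wells with protein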", "settings": "AlphaScreen MITF homodimerization, bead proximity signal; at 2.6 µM; stronger effect = higher value", "values": [{"compound": "O=CN1CCN(Cc2ccccc2Cl)CC1", "inhibition": "3.26% (inactive)"}, {"compound": "CCCC(C)C(=O)Nc1nc2c(s1)C(=O)CC(C)(C)C2", "note": "(stereo not given)", "inhibition": "6.86% (inactive)"}, {"compound": "Cc1ccc(NC(=O)Cn2ccsc2=N)cc1F", "inhibition": "6.14% (inactive)"}, {"compound": "COc1cc(C=O)ccc1OCC(=O)c1ccc(C)c(C)c1", "inhibition": "11.1% (inactive)"}, {"compound": "Cc1ccc(OCCCNC2CCCC2)c(I)c1", "inhibition": "29.7% (inactive)"}, {"compound": "Cc1ccc(C2/C(=C(/O)c3ccc(Cl)cc3)C(=O)C(=O)N2CCN(C)C)cc1", "note": "(stereo not given)", "inhibition": "-18.6% (inactive)"}, {"compound": "C#CC(C)(C)OC(=O)C1C2C=CC(C2)C1C(=O)O", "note": "(stereo not given)", "inhibition": "21.6% (inactive)"}, {"compound": "Cc1c(C(C)NC(=O)c2csc(C(C)C)n2)cnn1-c1ccccn1", "note": "(stereo not given)", "inhibition": "1.61% (inactive)"}, {"compound": "COc1ccc2c(c1)CC(c1nc3ccc(-c4cccnc4)cc3o1)CO2", "note": "(stereo not given)", "inhibition": "-9.3% (inactive)"}, {"compound": "N#Cc1nc(COc2cccc(Cl)c2)oc1NCCCn1ccnc1", "inhibition": "62.2% (active)"}, {"compound": "COc1cccc(CN2CCN(CCOCCO)CC2)c1OC", "inhibition": "-6.67% (inactive)"}, {"compound": "CC(C)c1cc(Br)ccc1OCCOCCN1CCN(C)CC1", "inhibition": "-24.1% (inactive)"}, {"compound": "CCOc1ccc(CN2CCN(Cc3ccc(OC)c(OCC)c3)CC2)cc1", "inhibition": "9.84% (inactive)"}, {"compound": "COc1ccc(CNc2ccc3ncc(-c4cccc(O)c4)n3n2)cc1", "inhibition": "-19% (inactive)"}, {"compound": "COc1ccc(S(=O)(=O)N2CCN(Cc3ccccc3Cl)CC2)cc1", "inhibition": "8.12% (inactive)"}, {"compound": "O=C1C(=O)N(Cc2cccnc2)C(c2ccncc2)/C1=C(\\O)c1ccccc1", "note": "(stereo not given)", "inhibition": "11.9% (inactive)"}, {"compound": "COc1ccc(N(CC(=O)N2CCN(C)CC2)S(C)(=O)=O)cc1", "inhibition": "13.7% (inactive)"}, {"compound": "COc1cccc(CCNC(=O)CC2C(=O)NCCN2Cc2cccc(C(F)(F)F)c2)c1", "note": "(stereo not given)", "inhibition": "10.1% (inactive)"}, {"compound": "COc1ccc(OC(=O)COc2ccc(Br)cc2)cc1", "inhibition": "1.98% (inactive)"}, {"compound": "Cc1c(C(=O)Nc2cccc(C(F)(F)F)c2)sc2ncn(C)c(=O)c12", "inhibition": "-1.25% (inactive)"}, {"compound": "CCNc1cc(Nc2ccccc2)c2c3c(onc13)-c1ccccc1C2=O", "inhibition": "15.1% (inactive)"}, {"compound": "S=c1[nH]nc(COc2cccc(Br)c2)n1-c1ccccc1", "inhibition": "4.84% (inactive)"}, {"compound": "CC(C)CCCN1CCC(N2CCN(Cc3ccc4c(c3)OCO4)CC2)CCC1=O", "note": "(stereo not given)", "inhibition": "-10.8% (inactive)"}, {"compound": "CCN1CCN(CC(=O)c2cc(OC)c(OC)c(OC)c2)CC1", "inhibition": "6.5% (inactive)"}, {"compound": "O=C(O)CN1C(=O)/C(=C/c2cccc([N+](=O)[O-])c2)SC1=S", "inhibition": "4.75% (inactive)"}, {"compound": "CCCC(=O)N=c1sc2cc(S(C)(=O)=O)ccc2n1C", "inhibition": "19% (inactive)"}, {"compound": "N#C/C(=C/c1ccc(S(=O)(=O)c2ccc(Cl)cc2)cc1)c1nc2ccccc2[nH]1", "inhibition": "-16.9% (inactive)"}, {"compound": "COc1cc(CN2CCN(c3nccn3C)CC2)cc(OC)c1", "inhibition": "8.7% (inactive)"}, {"compound": "Cc1cc(NC(=O)c2ccc(N(C)C)cc2)no1", "inhibition": "7.76% (inactive)"}, {"compound": "CCCCNc1ncnc2c1[nH]c1ccc(F)cc12", "inhibition": "18% (inactive)"}, {"compound": "CC(Oc1ccc(Br)cc1)C(=O)N/N=C/c1ccccc1O", "note": "(stereo not given)", "inhibition": "-6.74% (inactive)"}, {"compound": "Cc1ccccc1CN1CCC(N2CCCCC2)CC1", "inhibition": "32.6% (inactive)"}, {"compound": "COCCNC(=O)c1ccc(-c2cccc(OC)c2)nc1NCC1CC1", "inhibition": "-12.1% (inactive)"}, {"compound": "O=c1nc(/C=C/c2cc(Cl)cc(Cl)c2OCc2ccccc2F)cc(C(F)(F)F)[nH]1", "inhibition": "-1.22% (inactive)"}, {"compound": "CSc1ccccc1N1C(=O)[C@@H]2C[C@H]1CN2C(=O)CCc1ccc2c(c1)OCO2", "inhibition": "-0.38% (inactive)"}, {"compound": "O=C(O)CNC(=O)/C(=C/c1ccc2c(c1)OCO2)NC(=O)c1cccc(Br)c1", "inhibition": "-6.12% (inactive)"}, {"compound": "N#C/C(=C(/O)c1cc(-c2ccccc2)nc2ccccc12)c1nc2ccccc2[nH]1", "inhibition": "-0.49% (inactive)"}, {"compound": "O=C(OCCN1CCOCC1)C1(c2ccccc2)CCCCC1", "inhibition": "3.29% (inactive) and -3.71% (inactive)"}, {"compound": "CCOC(=O)/C(C#N)=C/c1ccccc1OC", "inhibition": "-4.17% (inactive)"}, {"compound": "Cc1cc(NC(=O)CNCCCN(C)C)no1", "inhibition": "64.8% (active)"}, {"compound": "CCCCC(=O)NC(c1ccco1)c1ccc2cccnc2c1O", "note": "(stereo not given)", "inhibition": "33% (inactive)"}, {"compound": "COc1cc(Nc2ncnc3c2nc(N2CCOCC2)n3C(C)C)cc(OC)c1OC", "inhibition": "54.5% (active)"}, {"compound": "CCOc1ccc(-c2ccc(SCC(=O)Nc3cc(C)on3)nn2)cc1", "inhibition": "4.05% (inactive)"}, {"compound": "CCN1CCN(S(=O)(=O)c2ccc(Br)c(OC)c2)CC1", "inhibition": "-5.44% (inactive)"}, {"compound": "CC1CN(CCOc2ccccc2[N+](=O)[O-])CC(C)O1", "note": "(stereo not given)", "inhibition": "50.7% (active)"}, {"compound": "O=C(Nc1cccc(O)c1)c1ccc2c(c1)C(=O)N(Cc1cccnc1)C2=O", "inhibition": "-1.4% (inactive)"}, {"compound": "COCCn1c(=S)[nH]c2cc(C(=O)NCCC3=CCCCC3)ccc2c1=O", "inhibition": "0.32% (inactive)"}, {"compound": "Cc1cc(C(F)(F)F)nn1CC(=O)Nc1ccc(I)c(Cl)c1", "inhibition": "6.94% (inactive)"}, {"compound": "CN(C)c1cccc(Nc2nccn3c(-c4cccc(Cl)c4)cnc23)c1", "inhibition": "-23.8% (inactive)"}, {"compound": "Cc1cc([N+](=O)[O-])cc2c1NC(C(=O)O)C1CC=CC21", "note": "(stereo not given)", "inhibition": "24.6% (inactive)"}, {"compound": "O=C(Nc1nc2ccccc2s1)C(Cc1ccccc1)N1C(=O)c2ccccc2C1=O", "note": "(stereo not given)", "inhibition": "-3.65% (inactive)"}, {"compound": "C=CCc1cc(C)ccc1OCC(O)Cn1cnc2ccccc21", "note": "(stereo not given)", "inhibition": "4.8% (inactive)"}, {"compound": "Cc1ccccc1NC(=O)NCCOc1cc(N2CCCC2)ncn1", "inhibition": "63.9% (active)"}, {"compound": "COc1cccc(NC(=O)C2CCN(S(=O)(=O)c3ccc4c(c3)oc(=O)n4C)CC2)c1", "inhibition": "-1.03% (inactive)"}, {"compound": "Cc1nc(NC2CC2)cc(-c2ccc(F)cc2)n1", "inhibition": "52.6% (active)"}, {"compound": "CCN1CCN(CCOCCOc2ccccc2OCc2ccccc2)CC1", "inhibition": "80.8% (active)"}, {"compound": "O=C(CN1C(=O)CCC1=O)Nc1ccc(O)c(-c2nc3ccccc3s2)c1", "inhibition": "0.38% (inactive)"}, {"compound": "COc1ccc(C(=O)N2CCc3c(nc(C)[nH]c3=O)C2)cc1Cn1nc(C)cc1C", "inhibition": "4.03% (inactive)"}, {"compound": "CCC(C)c1ccccc1NC(=O)C(C)Cl", "note": "(stereo not given)", "inhibition": "-5.29% (inactive)"}, {"compound": "Cc1nn(C)c(C)c1-c1cc(C(=O)NCCO)ccn1", "inhibition": "8.26% (inactive)"}, {"compound": "NC(=O)c1ccccc1NC(=O)CCl", "inhibition": "0.34% (inactive)"}, {"compound": "CCOc1cc(CN2CCN(Cc3cc(OC)cc(OC)c3)C(CCO)C2)ccc1OC", "note": "(stereo not given)", "inhibition": "0.98% (inactive)"}, {"compound": "CCOc1cccc2c1N[C@@H](c1ccc(C(=O)O)cc1)[C@H]1CC=C[C@@H]21", "inhibition": "65.3% (active)"}, {"compound": "O=C(CCN1C(=O)/C(=C\\c2ccco2)SC1=S)Nc1cccc(C(=O)O)c1", "inhibition": "2.65% (inactive)"}, {"compound": "COCCCNC(=O)Nc1ccc([N+](=O)[O-])cc1", "inhibition": "6.26% (inactive)"}, {"compound": "COc1cc(N2CCOCC2)ccc1Nc1cc(Nc2ccccc2C(N)=O)ccn1", "inhibition": "21.1% (inactive)"}, {"compound": "c1ccc(CN2CCC(Nc3nc(NCc4ccc5c(c4)OCO5)nc4c3ncn4C3CCCCC3)CC2)cc1", "inhibition": "16.3% (inactive)"}, {"compound": "COc1cccc(OC)c1C(=O)N1CCN(Cc2cccnc2)CC1", "inhibition": "79.5% (active)"}, {"compound": "COc1ccc(C(=O)NCCN2CCN(c3nc4c(C)c(C)ccc4s3)CC2)cc1", "inhibition": "61.8% (active)"}, {"compound": "Cc1ccc(-c2nn3c(C)nnc3s2)cc1NC(=O)COc1ccc(Cl)cc1C", "inhibition": "-9.16% (inactive)"}, {"compound": "CC(=O)c1cccc(-c2nc(C)cc(NCc3nc4ccccc4[nH]3)n2)c1", "inhibition": "-6.7% (inactive)"}, {"compound": "CCC(C)NCCOCCOc1c(OC)cccc1OC", "note": "(stereo not given)", "inhibition": "17.3% (inactive)"}, {"compound": "FC(F)(F)c1cc(-c2cnc3c(NCc4cccnc4)nccn23)cc(C(F)(F)F)c1", "inhibition": "-11.6% (inactive)"}, {"compound": "Cc1cc(-c2cnc(N3CCCCC3)nc2C2CCNCC2)on1", "inhibition": "-11% (inactive)"}, {"compound": "CC(=O)c1ccc(NC(=O)C(C)NCc2ccc(Cl)cc2)cc1", "note": "(stereo not given)", "inhibition": "3.65% (inactive)"}, {"compound": "COc1ccccc1OCCOCCOc1ccccc1OC", "inhibition": "-12.3% (inactive)"}, {"compound": "CC(C)[C@@H](C(=O)OCC(=O)Nc1cccnc1Cl)N1C(=O)c2ccccc2C1=O", "inhibition": "-1.46% (inactive)"}, {"compound": "Oc1c(C(c2ccccn2)N2CCOCC2)ccc2cccnc12", "note": "(stereo not given)", "inhibition": "75.7% (active)"}, {"compound": "COc1ccc(OCCCC(=O)Oc2ccc(OC)cc2)cc1", "inhibition": "80.3% (active)"}, {"compound": "CC1CCN(c2cc(NCC(=O)O)c3c4c(onc24)-c2ccccc2C3=O)CC1", "inhibition": "51.3% (active)"}, {"compound": "O=C1NC(=S)N(c2ccccc2)C(=O)/C1=C/c1ccccc1", "inhibition": "17.4% (inactive)"}, {"compound": "O=S(=O)(c1cc(Br)ccc1Br)N1CCN(CCO)CC1", "inhibition": "7.82% (inactive)"}, {"compound": "O=C(COc1ccc(Cl)cc1)N/N=C/c1ccc([N+](=O)[O-])c(O)c1", "inhibition": "-8.51% (inactive)"}, {"compound": "CCCS(=O)(=O)N1CCN(Cc2cccc(Cl)c2)CC1", "inhibition": "54.8% (active)"}, {"compound": "COc1ccc(C2=N/C(=C\\c3ccco3)C(=O)O2)cc1OC", "inhibition": "14.6% (inactive)"}, {"compound": "O=C(NCc1ccccc1)c1ccc2c(c1)nc(SCc1ccc([N+](=O)[O-])cc1)n1c3ccccc3nc21", "inhibition": "13.9% (inactive)"}, {"compound": "COc1ccc(OC)c(CN2CCc3nnc(C4CCCO4)n3CC2)c1", "note": "(stereo not given)", "inhibition": "0.68% (inactive)"}, {"compound": "COC(=O)c1sc(NC(=O)c2ccncc2)c(C#N)c1C", "inhibition": "22.1% (inactive)"}, {"compound": "O=[N+]([O-])c1ccc(OCc2nnc(SCCN3CCOCC3)n2-c2ccccc2)cc1", "inhibition": "53.2% (active)"}, {"compound": "O=C(Oc1ccc2sc(=O)oc2c1)c1cccc(C(F)(F)F)c1", "inhibition": "-7.72% (inactive)"}, {"compound": "COc1ccc(C(=O)N/N=C/c2c(O)ccc3ccccc23)cc1", "inhibition": "16.9% (inactive)"}, {"compound": "CCN1CCN(CC(O)COc2cccc(C(=O)OC)c2)CC1", "note": "(stereo not given)", "inhibition": "53.1% (active)"}, {"compound": "CCOC(=O)CSc1nc2ccc(Cl)cc2n2cnnc12", "inhibition": "-5.55% (inactive)"}, {"compound": "O=C(CSc1cn(Cc2cccc(F)c2)c2ccccc12)Nc1ccccc1", "inhibition": "-4.78% (inactive)"}, {"compound": "Cc1nnc(SCC(=O)Nc2ccc(Cc3ccc(NC(=O)CSc4nnc(C)s4)c(C(=O)O)c3)cc2C(=O)O)s1", "inhibition": "10.6% (inactive)"}]}]}
